# Source: PubChem (several laboratories)
# An excerpt weighted towards active compounds, which were near 3.1% of everything screened.
# HIF activator: HIF pathway transcriptional activation | U2OS HRE-luciferase reporter, luminescence; normalized: DMSO 0%, desferrioxamine 100% | activation, % at 7.5 µM (by protocol) | 300,000 compounds, 0.32% hits;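 active = mean activation of at least 10% of the iron chelator positive control signal, with at least half of replicates also reaching 10%; inconclusive = mean and replicate majority disagree about reaching 10%; inactive = mean and most replicates under 10%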
# HSF1 inh: HSF1 inhibition. NIH3T3-HGL HSE-luciferase, MG132-induced, luminescence 8 h; hits give low values. activity change, negative = inhibition, % at 7.5 µM (by protocol). 300,000 compounds, 0.77% hits. AID 2098;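 active = more than half of replicate wells show activity change below -50%, luminescence cut by over half; inconclusive = some wells, but at most half, below -50%; inactive = no replicate well below -50%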;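 also: luciferase reports HSF-1 transcriptional activity via heat shock element; 0% = median of DMSO wells and -100% = zero luminescence signal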
# HSP90 refold inh: inhibitors of HSP90 luciferase refolding in rabbit reticulocyte lysate | luciferase refolding luminescence, 3 h | inhibition, % at 5.6 µM | 290,000 compounds, 0.91% hits;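 active = inhibition above the screen-wide mean plus 3 SD, computed separately per campaign, cut at about 16% in these data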;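 also: 0% = DMSO wells and 100% = 60 µM geldanamycin wells; inhibitors lower the luminescence because luciferase stays unfolded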
# HSF1 activator: increases HSF-1 driven luciferase reporter signal | AID 504408 | 300,000 compounds, 1.7% hits | NIH3T3-HGL HSF-1 luciferase reporter, MG132, 8 h; 100% = twice DMSO control signal | activation, % at 9 µM;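 active = mean replicate activation of at least 50% with a set share of replicates each reaching 50%; inconclusive = only one of those two conditions met; inactive = mean below 50% and too few replicates reaching it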;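 also: 0% = median of the neutral control wells and 100% = twice that signal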
# ARNT TACC3 PPI: ARNT/TACC3 interaction disruption. inhibition, % at 9.99 µM. 390,000 compounds, 0.66% hits. AlphaScreen His-ARNT PAS-B/GST-TACC3 binding, luminescence; TACC3 fragment carries E629A point mutation. Q9Y6A5. AID 623870;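 active = mean inhibition of replicates at least 50% and at least half of replicates each reaching 50%; inconclusive = half or more replicates reach 50% but mean below 50%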;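 also: 0% = complete ARNT plus TACC3 wells and 100% = ARNT alone without TACC3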
# HSP90 inh confirm: HSP90 inhibition, confirmation assay | shares compounds with HSP90 refold inh | rabbit reticulocyte lysate, luciferase refolding luminescence, 3 h | inhibition, % at 5.9 µM | 2,300 compounds, 64% hits; in the data active = inhibition above about 18%;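 also: 0% = vehicle wells and 100% = reference inhibitor wells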
# luciferase ctr: counter-screen for HSP90 inhibitors: inhibitors of firefly luciferase; shares compounds with HSP90 refold inh; purified native firefly luciferase, luminescence; inhibition, % at 5.9 µM; 2,300 compounds, 48% hits; AID 1847;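 active = inhibition above the mean inhibition of all tested sample wells plus 3 SD, cut at about 10% in these data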;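 also: 0% = DMSO with luciferase and 100% = wells lacking luciferase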
# Target sequence (P08659 whole entry, looked up): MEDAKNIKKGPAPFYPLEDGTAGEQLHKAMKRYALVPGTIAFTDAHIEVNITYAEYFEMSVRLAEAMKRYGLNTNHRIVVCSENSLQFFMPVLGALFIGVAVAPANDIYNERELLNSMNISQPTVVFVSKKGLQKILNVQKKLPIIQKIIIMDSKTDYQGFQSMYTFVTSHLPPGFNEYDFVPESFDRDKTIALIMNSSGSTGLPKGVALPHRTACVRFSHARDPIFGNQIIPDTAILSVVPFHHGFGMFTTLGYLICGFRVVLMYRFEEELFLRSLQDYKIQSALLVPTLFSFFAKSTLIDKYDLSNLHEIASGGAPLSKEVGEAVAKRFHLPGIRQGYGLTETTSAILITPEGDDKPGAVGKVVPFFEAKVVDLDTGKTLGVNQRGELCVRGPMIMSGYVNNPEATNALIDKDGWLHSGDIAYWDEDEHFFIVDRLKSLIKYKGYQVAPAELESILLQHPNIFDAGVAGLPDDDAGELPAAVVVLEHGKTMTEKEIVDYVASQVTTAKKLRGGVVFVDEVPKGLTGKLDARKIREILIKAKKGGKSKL
# * hit, by the source's call; ? = inconclusive; / = not tested or not shown.
SMILES,HIF activator,HSF1 inh,HSP90 refold inh,HSF1 activator,ARNT TACC3 PPI,HSP90 inh confirm,luciferase ctr
CCCOc1ccc2cc(-c3ccccn3)c(=O)oc2c1,-2.1,-34.1,36.0*,-42.0,-9.9,85.0*,79.6*
Cc1ccc2c(COC(=O)c3ccc(NC(=O)CC#N)cc3)cc(=O)oc2c1C,2.0,18.5,19.5*,55.7*,-5.6,21.8*,-5.8
CC(C)C#Cc1ccc([C@@H]2[C@@H](CO)N3CCCCN(C(=O)Nc4ccccc4)C[C@@H]23)cc1,/,/,/,/,3.2,/,/
CN(C)c1ccc(-c2nn3c(-c4cccnc4)nnc3s2)cc1,-0.2,1.2,/,10.1,/,/,/
CC1=Nc2ccccc2/C1=C\c1nc(-c2ccccc2)oc1O,0.7,0.7,-1.7,-11.9,-0.2,/,/
Cc1ncc(C[n+]2csc(CCOC(=O)C34CC5CC(CC(C5)C3)C4)c2C)c(N)n1,0.6,3.2,50.1*,10.7,-8.5,1.0,-4.5
COc1ccccc1Nc1nc(-c2sc(NC(=O)c3cccc(Cl)c3)nc2C)cs1,-0.8,-8.3,66.0*,-19.5,/,60.9*,-10.8
CC(C)[C@H](NC(=O)OC(C)(C)C)C(=O)N/N=C/c1cccc2nccnc12,-0.3,-1.4,2.6,-5.4,22.9,/,/
COC(=O)c1ccc2nc(-c3cccc(N)c3)cn2c1,-0.7,-2.8,36.1*,-0.1,9.8,71.0*,53.7*
Cc1cccc(-c2noc(C3CCCCC3)n2)c1,2.0,14.8,64.5*,37.5,-6.6,5.8,-12.4
O=C(CSc1ncn[nH]1)c1ccccc1,0.2,0.9,0.7,3.8,-3.8,/,/
Cc1csc(NC(=O)c2cnc3ccccc3n2)n1,0.6,0.9,43.4*,-1.2,-1.8,53.0*,39.7*
Cc1cc2nc3ccc(=[N+](C)C)cc-3sc2cc1N,-3.0,43.6,81.8*,57.8*,37.8,89.4*,37.9*
CCOC(=O)c1ccc(-c2ccc(C=O)o2)cc1,2.1,26.0,29.8*,33.0,-0.6,52.3*,-12.8
CCO[C@@H]1OC(C(=O)N2CCN(Cc3ccc4c(c3)OCO4)CC2)=C[C@H](c2ccc(C(F)(F)F)cc2)[C@H]1CCCO,-4.3,-1.6,23.5*,-16.4,4.2,3.9,-1.8
O=C(Nc1ccccc1)C1=C[C@@H](C2CCCCC2)C[C@@H](OCCCCO)O1,0.2,-40.9,25.9*,-43.0,-1.0,35.5*,27.5*
O=C(c1cc(-c2ccc(Cl)cc2Cl)on1)N1CCOCC1,/,11.4,29.8*,31.3,1.9,45.9*,43.5*
CC(=O)N1C[C@@H]2[C@H](c3ccccc31)[C@@H](CO)N2C(=O)c1ccc(F)cc1,/,/,/,/,-2.4,/,/
O=S(=O)(c1ccccc1F)N1CC[C@@H]2[C@H]1c1cc(-c3ccc(F)cc3)ccc1N[C@@H]2CO,/,/,/,/,-13.3,/,/
O=C(N/N=C/c1ccc(-c2ccccc2[N+](=O)[O-])o1)c1cccnc1,1.5,3.5,31.9*,10.7,/,6.2,-8.4
COCC(=O)N[C@H]1C=C[C@H](CC(=O)NCc2ccccc2OC)O[C@@H]1CO,/,/,/,/,-0.9,/,/
O=C(CN1C(=O)CCC1=O)Nc1cccc2c1C(=O)NC2=O,-0.1,-8.1,21.4*,7.4,-7.1,2.6,-2.8
Cc1ccc(/C=C2/CCc3c([nH]c4ccccc34)C2=O)cc1,1.6,12.6,-0.7,18.9,2.1,/,/
O=C(N[C@H]1CC[C@H](CCNS(=O)(=O)c2ccccc2Cl)O[C@H]1CO)c1ccc(F)cc1,/,/,/,/,-11.4,/,/
COc1ccc(-n2cc(C(=O)c3ccccc3O)cn2)cc1,-0.9,-51.5*,34.2*,-53.3,2.9,52.3*,39.9*
SMILES,HIF activator,HSF1 inh,HSP90 refold inh,HSF1 activator,ARNT TACC3 PPI,HSP90 inh confirm,luciferase ctr
CO[C@H]1CN(C)C(=O)c2ccc(NC(C)=O)cc2OC[C@@H](C)N(Cc2nccs2)C[C@@H]1C,/,/,/,/,-9.0,/,/
Cc1cc(Cl)ccc1OCC(=O)N(Cc1cccs1)C1CCS(=O)(=O)C1 (stereo not drawn),-0.3,15.5,22.9*,41.3,-16.9,2.2,-4.3
CC1(C)NC(=O)N(CCOc2cccc(Cl)c2Cl)C1=O,0.0,-6.5,18.3*,3.5,-6.7,-8.6,-9.5
Cc1nc2c(-c3ccc(Cl)cc3)cnn2c(N)c1-c1ccc(F)cc1,0.0,-74.4*,68.9*,-76.8,-0.1,67.3*,68.3*
Nc1cccc2c1C(=O)N(C(=O)/C=C/c1ccc(F)cc1)C2=O,0.6,44.4,28.4*,60.7*,-3.7,11.9,-12.9
O=[N+]([O-])c1ccc(O)c(N=Cc2sc3ccccc3c2O)c1,0.0,-32.2,21.4*,-45.2,4.8,-2.1,-9.8
COc1ccccc1NC(=O)CSc1ccc2nnc(-c3ccccn3)n2n1,1.3,0.8,/,3.3,19.2,/,/
O=C(CSc1nc2ccccc2s1)N/N=C/c1ccccc1C(=O)O,-0.4,-63.0*,17.5*,-61.6,15.6,7.9,8.5
CCOC(=O)c1c(C)[nH]c(C)c1S(=O)(=O)N1CCOCC1,-0.4,-2.2,-0.1,20.0,5.5,/,/
Cc1cccc(/C(N)=N/OC(=O)c2ccc(Cl)cc2Cl)c1,-0.4,6.4,21.4*,0.7,-6.6,37.4*,49.7*
Cc1cc(/C=N/Nc2ccc([N+](=O)[O-])cn2)c(C)n1-c1ccc(C(=O)O)cc1,0.0,7.3,0.0,-0.6,/,/,/
O=C(Nc1cc2ccccc2oc1=O)c1ccccc1,-1.9,-19.7,25.4*,-6.3,/,85.8*,73.8*
O=C(C[C@H]1CC[C@@H]2[C@H](COC[C@H](O)CN2C(=O)c2cccnc2)O1)NCc1ccccc1,/,/,/,/,-0.2,/,/
C[C@H]1CN([C@@H](C)CO)C(=O)Cc2cc(NC(=O)Nc3ccccc3)ccc2O[C@@H]1CN(C)Cc1ccc(C(=O)O)cc1,/,/,/,/,-6.8,/,/
O=[N+]([O-])c1ccc(O)c(C=Nc2cccc3ccccc23)c1,-0.9,1.4,8.5,4.6,17.2,/,/
CC(C)c1[nH]nc2c1C(c1cccnc1)C(C#N)=C(N)O2 (stereo not drawn),-0.1,7.0,-4.4,6.0,-0.4,/,/
CC=Cc1ccc2n(c1=O)C[C@H]1[C@H](CO)[C@@H](C(=O)NCC)[C@@H]2N1Cc1nccs1 (mixture of isomers),/,/,/,/,-6.1,/,/
CCOC(=O)c1cc2c(ccn2C)n1CC(=O)N1C(C)CCCC1C (stereo not drawn),0.2,/,0.3,/,-6.7,/,/
CCN1CCN(C(=O)c2ccc(COc3ccc(Cl)cc3)o2)CC1,-0.1,6.8,-2.6,31.0,1.6,/,/
COc1cccc(/C=N/Nc2ncnc(N)c2[N+](=O)[O-])c1OC,0.7,2.3,26.7*,-1.1,5.1,79.5*,62.3*
CCc1cc2c(-n3nc(C)cc3C)ncnc2s1,-0.4,-3.9,39.2*,-4.3,8.6,-1.6,-1.8
